In PubChem BioAssay AID602257 (NMMLSC, 2012):
Potency and affinity values are given separately.

Experiment: yeast V-ATPase proton pumping modulator potency, dose response, S. cerevisiae, pHLuorin, powder set 1 (AID 602257)
Conditions: vacuolar pH, pHLuorin fluorescence; series mostly up to 100 µM; response: at the top concentration; call rule not given here

response, inactive:
O=C(C1CCCCC1)N1CCN(c2nc3ccc(F)cc3s2)CC1 12.2%
O=C(c1ccc(Cl)s1)N1CCN(c2nc3ccc(F)cc3s2)CC1 2.1%
Cc1cc(C(=O)N2CCN(c3nc4ccc(F)cc4s3)CC2)n(C)n1 0.29%
O=C(c1ccc([N+](=O)[O-])o1)N1CCN(c2ccccn2)CC1 0.79%
O=C(c1ccc([N+](=O)[O-])o1)N1CCN(c2nc3ccc(F)cc3s2)CC1 18.2%
Cc1cc(C(=O)N2CCN(c3nc4ccc(F)cc4s3)CC2)nn1C 1.54%
CC(C)(C)C(=O)N1CCN(c2nc3ccc(F)cc3s2)CC1 8.07%
O=C(c1ccc([N+](=O)[O-])o1)N1CCN(c2nccs2)CC1 7.98%
COc1ccc2nc(N3CCN(C(=O)c4ccc([N+](=O)[O-])o4)CC3)sc2c1 28.2%
O=C(C1CC1)N1CCN(c2nc3ccc(F)cc3s2)CC1 2.04%
O=C(c1ccno1)N1CCN(c2nc3ccc(F)cc3s2)CC1 5.96%
O=C(c1nc2ccccc2s1)N1CCN(c2nc3ccc(F)cc3s2)CC1 4.2%
O=C(c1ccc(Br)s1)N1CCN(c2nc3ccc(F)cc3s2)CC1 2.32%
O=C(c1cccs1)N1CCN(c2nc3ccc(F)cc3s2)CC1 9.99%
CS(=O)(=O)c1cccc2sc(N3CCN(C(=O)c4ccc([N+](=O)[O-])o4)CC3)nc12 4.59%
CS(=O)(=O)c1ccc2nc(N3CCN(C(=O)c4ccc([N+](=O)[O-])o4)CC3)sc2c1 -1.5%
O=C(c1cnccn1)N1CCN(c2nc3ccc(F)cc3s2)CC1 -8.97%
O=C(c1ccco1)N1CCN(c2nc3ccc(F)cc3s2)CC1 10.7%
Cc1cc(C(=O)N2CCN(c3nc4ccc(F)cc4s3)CC2)no1 6.3%
Cc1cc(C(=O)N2CCN(c3nc4ccc(F)cc4s3)CC2)on1 2.54%
